{
  "source": "PubChem BioAssay AID1445",
  "about": "(SRMLSC, 2008)",
  "note": "Among all 220,000 compounds or so, about 910 (0.41%) were called active. This is one part of a sample in which actives are shown more often than they occur. Results with a measured potency or affinity are listed apart. Unmarked numbers belong to inactive results.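 Rule for the calls: active = primary inhibition above the hit cutoff, then over 50% inhibition at one or more dose response concentrations (cut at about 23% in these data, passing the limit was not always enough); inconclusive = conflicting primary data, or primary hits not chosen for dose response; inactive = low primary inhibition, or under 50% at every dose.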",
  "data": [
    {"target": "Aminopeptidase N (Plasmodium falciparum (isolate 3D7)) (UniProt O96935)", "sequence (O96935 whole entry, looked up)": "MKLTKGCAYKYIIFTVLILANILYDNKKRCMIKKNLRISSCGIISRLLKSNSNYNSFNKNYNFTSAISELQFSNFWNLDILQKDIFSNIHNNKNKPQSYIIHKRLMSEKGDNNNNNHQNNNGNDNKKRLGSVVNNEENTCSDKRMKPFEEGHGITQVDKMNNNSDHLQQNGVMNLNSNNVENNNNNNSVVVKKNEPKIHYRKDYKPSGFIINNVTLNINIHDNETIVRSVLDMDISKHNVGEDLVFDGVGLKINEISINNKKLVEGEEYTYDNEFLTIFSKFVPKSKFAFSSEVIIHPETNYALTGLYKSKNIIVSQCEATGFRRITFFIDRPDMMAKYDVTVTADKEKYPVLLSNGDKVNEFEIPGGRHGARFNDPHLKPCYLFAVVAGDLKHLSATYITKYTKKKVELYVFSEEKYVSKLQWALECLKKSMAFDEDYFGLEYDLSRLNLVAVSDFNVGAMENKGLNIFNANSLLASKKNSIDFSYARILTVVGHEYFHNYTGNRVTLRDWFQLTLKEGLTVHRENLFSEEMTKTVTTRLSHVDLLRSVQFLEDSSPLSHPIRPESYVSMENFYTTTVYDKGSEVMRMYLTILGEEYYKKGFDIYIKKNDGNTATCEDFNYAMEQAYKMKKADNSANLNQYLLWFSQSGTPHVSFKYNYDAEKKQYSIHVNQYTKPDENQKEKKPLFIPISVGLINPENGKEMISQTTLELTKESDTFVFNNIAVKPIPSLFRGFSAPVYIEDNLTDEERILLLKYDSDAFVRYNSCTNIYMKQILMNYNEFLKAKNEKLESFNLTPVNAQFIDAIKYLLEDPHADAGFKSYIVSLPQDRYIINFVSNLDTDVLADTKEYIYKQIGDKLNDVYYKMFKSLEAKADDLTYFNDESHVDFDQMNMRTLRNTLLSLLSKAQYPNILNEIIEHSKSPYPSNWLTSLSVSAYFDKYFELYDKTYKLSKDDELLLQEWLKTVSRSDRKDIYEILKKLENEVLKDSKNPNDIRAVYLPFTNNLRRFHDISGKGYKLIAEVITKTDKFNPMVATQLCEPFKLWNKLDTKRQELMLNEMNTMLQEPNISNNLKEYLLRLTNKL", "assay": "P. falciparum M1AAP inhibitors, biochemical, fluorogenic H-Leu-NHMec substrate, 1536-well (AID 1445);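 note: plate controls were DMSO full reaction for no effect and no enzyme background for full effect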", "details": "recombinant M1AAP, H-Leu-NHMec fluorogenic kinetic assay; at 30 µM, active compounds read high unless noted", "values": [
      {"smiles": "NC(=O)CSc1nc2scc(-c3ccco3)c2c(=O)n1-c1ccccc1", "inhibition": "18%"},
      {"smiles": "O=C(CNC(=O)c1ccc(F)cc1)N/N=C/c1cc(Br)ccc1OCc1ccccc1", "inhibition": "0.24%"},
      {"smiles": "CN(C)CCCNC(=S)Nc1ccc(Br)cc1", "inhibition": "-1.23%"},
      {"smiles": "COc1cc(NS(=O)(=O)c2ccc(NC(=S)NC(=O)C(C)(C)C)cc2)nc(OC)n1", "inhibition": "4.8%"},
      {"smiles": "Cc1c(Cc2ccccc2)c(=O)oc2cc(OC(=O)c3ccccc3)ccc12", "inhibition": "1.43%"},
      {"smiles": "CCN(CC)c1ccc(/C=C2/C(=O)N(c3ccc([N+](=O)[O-])cc3)N=C2N2CCOCC2)cc1", "inhibition": "-6.76%"},
      {"smiles": "CC(C(=O)Nc1ccc(S(=O)(=O)N2CCCC2)cc1)N1CCN(C(=O)c2ccco2)CC1", "note": "(stereo not given)", "inhibition": "35.6% (active)"},
      {"smiles": "COC(=O)c1cc(NC(=S)N2CCN(C(=O)C3CCCO3)CC2)cc(C(=O)OC)c1", "note": "(stereo not given)", "inhibition": "-0.88%"},
      {"smiles": "COc1ccc(/C=C/C(=O)NCCSCc2ccco2)cc1", "inhibition": "8.04%"},
      {"smiles": "Cn1c(C(O)C(O)c2ccccc2)nc2ccccc21", "note": "(stereo not given)", "inhibition": "-1.04%"},
      {"smiles": "CCOC(=O)c1sc2nc(C(C)C)c3c(c2c1N)CC(C)(C)OC3", "inhibition": "22.1%"},
      {"smiles": "Cc1ccc(C(=O)/C=C2/NC(=O)CS2)cc1", "inhibition": "17.7%"},
      {"smiles": "O=C(O)CC/C(=C\\c1cccc(NC(=O)c2ccccc2Cl)c1)c1nc2ccccc2s1", "inhibition": "18%"},
      {"smiles": "O=c1c2[nH]c3ccccc3c2ncn1CCN1CCCCC1", "inhibition": "8.11%"},
      {"smiles": "COC(=O)c1c(C(=O)OC)c(-c2cccc(Cl)c2)n2c1CS(=O)C2", "note": "(stereo not given)", "inhibition": "12.7%"},
      {"smiles": "CCOC(=O)c1sc2nccc(N(C)C)c2c1N=CN(C)C", "inhibition": "6.88%"},
      {"smiles": "COc1ccccc1Nc1nc(N)nc(CN2CCC(C)CC2)n1", "inhibition": "3.95%"},
      {"smiles": "c1cncc(Cc2cc3ccccc3[nH]2)c1", "inhibition": "4.4%"},
      {"smiles": "NNC(=O)Cn1nc2n(c1=O)-c1ccccc1SC2", "inhibition": "-0.09%"},
      {"smiles": "CCCc1cc(=O)oc2c(CN3CCOCC3)c(O)ccc12", "inhibition": "21.8%"},
      {"smiles": "CCCc1cc(=O)oc2c(C)c(O)c(CN3CCCCC3)cc12", "inhibition": "-4.01%"},
      {"smiles": "Cc1cc2oc(=O)c3c(c2cc1OCc1nn[nH]n1)CCCC3", "inhibition": "10.1%"},
      {"smiles": "CN(C)Cc1c(O)ccc2c(-c3ccccc3)cc(=O)oc12", "inhibition": "7.13%"},
      {"smiles": "CC(C)C[C@H](NC(=O)c1nc[nH]c1C(=O)N1CCN(C(=O)OC(C)(C)C)CC1)C(=O)OC(C)(C)C", "inhibition": "14.4%"},
      {"smiles": "CCC(C)NCCCCOc1cc(C)cc(C(C)C)c1", "note": "(stereo not given)", "inhibition": "3.28%"},
      {"smiles": "COc1cccc(C(=O)Nn2c(C)nnc2-n2nc(C)cc2C)c1", "inhibition": "8.95%"},
      {"smiles": "CCOP(=O)(OCC)c1nc(-c2ccc(Cl)cc2Cl)oc1N1CCCCC1", "inhibition": "10.7%"},
      {"smiles": "CC/C(=C\\C1CCCCC1)C(NP(=O)(c1ccccc1)c1ccccc1)c1ccccc1", "note": "(stereo not given)", "inhibition": "5.64%"},
      {"smiles": "COc1cccc2c(=O)c3cccc(N)c3[nH]c12", "inhibition": "17.7%"},
      {"smiles": "C=CCn1c(SCc2c(C(=O)OC)sc(N)c2C(=O)OC)nnc1-c1ccc(Br)cc1", "inhibition": "6.79%"},
      {"smiles": "O=[n+]1c2c(n([O-])c3ccccc31)CCCC2", "inhibition": "2.78%"},
      {"smiles": "Cc1ccc(S(=O)(=O)c2c(C)nn(C(C)(C)C)c2OC(=O)c2ccco2)cc1", "inhibition": "27.3% (active)"},
      {"smiles": "COc1ccc(C(=O)NNC(=O)CSc2nnc(C)n2C)cc1", "inhibition": "1%"},
      {"smiles": "CC(C)S(=O)(=O)C1=NSC2=NC(=O)/C(=C\\c3ccc(-c4cccc(C(=O)O)c4)o3)C(=N)N21", "inhibition": "17.7%"},
      {"smiles": "CN1C(=O)S/C(=C/c2ccccc2OCc2ccc(C(=O)O)cc2)C1=O", "inhibition": "6.59%"},
      {"smiles": "COC(=O)CC(N)c1ccc(Br)cc1", "note": "(stereo not given)", "inhibition": "3.11%"},
      {"smiles": "CCS(=O)(=O)N1CCC(C(=O)NCc2ccc(F)cc2)CC1", "inhibition": "5.77%"},
      {"smiles": "Cc1nn(-c2ccccc2)c(C)c1N", "inhibition": "-5.19%"},
      {"smiles": "O=C1CN2C(=Nc3ccc(Br)cc3C2c2ccccc2)CCN1", "note": "(stereo not given)", "inhibition": "3.13%"},
      {"smiles": "COc1cc(/C=N/N=C2/NC(=O)C(CC(=O)O)S2)ccc1OCc1ccc(Cl)cc1", "note": "(stereo not given)", "inhibition": "21.8%"},
      {"smiles": "O=C(NC1CCN(C(=S)NCCc2ccccc2)CC1)C1CCCCC1", "inhibition": "-6.9%"},
      {"smiles": "C=CCN=C1S/C(=C\\c2ccc(Cl)cc2)C(=O)N1CC=C", "inhibition": "3.89%"},
      {"smiles": "Clc1ccc(-c2nn3cnnc3s2)c(Cl)c1", "inhibition": "0.7%"},
      {"smiles": "O=C(CSc1nccn1-c1ccc(Cl)cc1)Nc1ccc2c(c1)OCO2", "inhibition": "1.54%"},
      {"smiles": "O=C(Nc1nccs1)c1ccc(NC(=O)C2CC=CCC2C(=O)O)cc1", "note": "(stereo not given)", "inhibition": "8.55%"},
      {"smiles": "CN(CC(=O)Nc1ccccc1C(=O)N1CCCC1)S(=O)(=O)c1ccc(Br)cc1", "inhibition": "-0.21%"},
      {"smiles": "COc1cccc(/C=N\\NC(=O)Cn2nnc3ccccc32)c1O", "inhibition": "1.18%"},
      {"smiles": "C/C(=N\\NC(=O)CCc1ccccc1)C1C(=O)c2ccccc2C1=O", "inhibition": "0.57%"},
      {"smiles": "O=C(O)COc1ccccc1C(Nc1ccccn1)c1cc(Cl)c2cccnc2c1O", "note": "(stereo not given)", "inhibition": "23.1%"},
      {"smiles": "O=C1Nc2ccc(F)cc2C12Nc1ccccc1-c1nnc(SCc3ccccc3Cl)nc1O2", "note": "(stereo not given)", "inhibition": "14.4%"},
      {"smiles": "CCn1c(C(=O)N2CCC(C(=O)NCc3ccc4c(c3)OCO4)CC2)cc2sccc21", "inhibition": "31.3% (active)"},
      {"smiles": "COc1ccc(NC(=O)C2C3C=CC(C3)C2C(=O)NCc2ccco2)cc1", "note": "(stereo not given)", "inhibition": "4.82%"},
      {"smiles": "Cc1ccccc1OCc1nc2ccccc2c(=O)n1NC(=O)c1ccco1", "inhibition": "22.7%"},
      {"smiles": "Oc1[nH]c2ccc(Br)cc2c1N=Nc1ccc(C(F)(F)F)cn1", "inhibition": "4.3%"},
      {"smiles": "CC(C)NS(=O)(=O)c1ccc(CCC(=O)Nc2ccc3c(c2)OCO3)cc1", "inhibition": "9.11%"},
      {"smiles": "COc1ccc(OC)c(/C=C2\\SC(=S)N(N3CCOCC3)C2=O)c1", "inhibition": "6.71%"},
      {"smiles": "COc1ccc(-c2[nH]c(-c3cccc(OC)c3)nc2SCC(=O)NCc2ccco2)cc1", "inhibition": "25.2% (active)"},
      {"smiles": "Cc1c(O)c(CN2CCCC2)cc2c1oc(=O)c1ccccc12", "inhibition": "11.4%"},
      {"smiles": "Cc1cc(NC(=O)CSc2nc3ccsc3c(=O)n2CCCCC(=O)O)no1", "inhibition": "7.32%"},
      {"smiles": "COc1ccc(O)c(C2NC(CC(C)C)(C(=O)O)C3C(=O)N(Cc4ccccc4)C(=O)C23)c1", "note": "(stereo not given)", "inhibition": "13.5%"},
      {"smiles": "CCc1nnc(NS(=O)(=O)c2ccc(NC(=S)NC(=O)c3ccccc3)cc2)s1", "inhibition": "13.4%"},
      {"smiles": "COC(=O)C1=C(N)Oc2cc(C)n(CC3CCCO3)c(=O)c2C1c1ccc(Cl)cc1", "note": "(stereo not given)", "inhibition": "10.9%"},
      {"smiles": "CSc1nnc(-c2cc3c(s2)-c2ccccc2CC3)o1", "inhibition": "18.2%"},
      {"smiles": "CCOC(=O)c1ccc(N=c2sc(C(=O)OC)cc(=O)n2Cc2ccc3c(c2)OCO3)cc1", "inhibition": "4.78%"},
      {"smiles": "COC(=O)Cc1[nH]n(-c2ccccc2)c(=O)c1C=Nc1ccc(C)cc1", "inhibition": "-0.62%"},
      {"smiles": "O=c1cc(-c2ccccc2Cl)oc2c(NS(=O)(=O)c3ccccc3OC(F)(F)F)ccc(O)c12", "inhibition": "3.26%"},
      {"smiles": "COc1ccc(S(=O)(=O)Nc2ccc(O)c3ccccc23)cc1", "inhibition": "5.24%"},
      {"smiles": "O=c1[nH]c2ccc(Cl)cc2c(-c2ccccc2)c1N1CCOCC1", "inhibition": "-3.98%"},
      {"smiles": "COc1ccc(CCN=C(N)NS(=O)(=O)c2ccccc2)cc1OC", "inhibition": "0.37%"},
      {"smiles": "COc1ccc(C2=NN(c3ccccc3)C(=O)/C2=C\\c2ccc(O)c(OC)c2)cc1", "inhibition": "8.38%"},
      {"smiles": "CCCCc1nc(Cl)c(C#N)c2c1CSC(C)(C)C2", "inhibition": "0.12%"},
      {"smiles": "COCCCNC(=O)c1cc2c(=O)n3cccc(C)c3nc2n(C(C)C)c1=N", "inhibition": "21.8%"},
      {"smiles": "O=C(CSc1nnc(NCc2ccccc2)s1)NC1CCS(=O)(=O)C1", "note": "(stereo not given)", "inhibition": "-0.46%"},
      {"smiles": "C/C(=N/NS(=O)(=O)c1ccc(C)cc1)c1ccc(NC(=O)C(F)(F)F)cc1", "inhibition": "2.89%"},
      {"smiles": "Cc1ccc(-c2cc(-c3ccccc3)c3c(N)c(S(C)(=O)=O)sc3n2)cc1", "inhibition": "14.5%"},
      {"smiles": "CCCC(=O)N(Cc1cc2cccc(C)c2[nH]c1=O)c1ccccc1OC", "inhibition": "0.65%"},
      {"smiles": "Cc1ccc(S(=O)(=O)c2c(C)nn(C(C)(C)C)c2OC(=O)c2ccc(Br)o2)cc1", "inhibition": "19.6%"},
      {"smiles": "NC(=O)N/N=C/c1cn(-c2ccccc2)nc1-c1cccs1", "inhibition": "4.92%"},
      {"smiles": "COc1ccccc1/C=C1\\SC(=S)N(N2C(=O)CCCC2=O)C1=O", "inhibition": "3%"},
      {"smiles": "CCCn1nc2cc(C(=O)NC3CCc4ccccc43)ccc2c1OCC", "note": "(stereo not given)", "inhibition": "4.98%"},
      {"smiles": "O=C(NCCCc1ccccc1)c1ccncc1", "inhibition": "-1.01%"},
      {"smiles": "O=C(CSc1nnc(-c2ccc(Cl)cc2)n1Cc1ccco1)Nc1ccc2c(c1)OCCO2", "inhibition": "6.61%"},
      {"smiles": "COc1ccc(Cl)cc1C(=O)NNC(=O)c1nc2nc(C)cc(C)n2n1", "inhibition": "0.99%"},
      {"smiles": "O=C(COc1ccccc1[N+](=O)[O-])Nc1cccnc1", "inhibition": "7.9%"},
      {"smiles": "Cc1ccc2[nH]c(=O)c(CN(CC3COCCO3)C(=O)Nc3ccccc3C)cc2c1", "note": "(stereo not given)", "inhibition": "13.8%"},
      {"smiles": "CCC(=O)Oc1oc(-c2ccccc2)nc1C=Nc1ccccc1OC", "inhibition": "24.3% (active)"},
      {"smiles": "CC1CCN(Cc2c(O)ccc3c(=O)c(-c4nc5ccccc5s4)c(N)oc23)CC1", "inhibition": "2.55%"},
      {"smiles": "CCOc1ccc(S(=O)(=O)Nc2cc(Cl)ccc2O)cc1", "inhibition": "24.5% (active)"},
      {"smiles": "COc1cc2c(cc1OC)CN(C(=O)CSc1n[nH]c(N)n1)CC2", "inhibition": "0.58%"},
      {"smiles": "Cc1ccc(S(=O)(=O)Nc2ccc(Cl)cc2C(=O)c2ccccc2)cc1", "inhibition": "3.73%"}
    ]}
  ]
}
